# Screens: PubChem, National Center for Advancing Translational Sciences (NCATS)
# The full list was thinned out, with hits kept by preference.
# RE007 growth inh = less growth of the S. pombe RE007 Vpr strain | 360,000 compounds, 0.21% hits | S. pombe RE007 Vpr strain, BacTiter-Glo ATP luminescence, 24 h | Potency, µM (highest dose often 92.2 µM), hits mostly inhibitors | AID 651644; active = well fitted falling curve with a large enough effect; inconclusive = small, poorly fitted or top-dose-only effect; inactive = no such curve, though single readings can be large or run the other way; also: nearly all actives have a fitted effect of over 50% in size
#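 Fission yeast RE007 carrying one integrated HIV-1 vpr copy, seeded at OD 0.01 in PMG+AL medium with 23 nL pinned compound. Grown 24 h at 30 degrees; viability read by BacTiter-Glo luminescence after 5 min.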
# CHX counter = counter-screen hit for Shiga toxin inhibitors, cycloheximide; 300,000 compounds, 12% hits; max response, %; cell reporter, cycloheximide protein synthesis inhibition counterscreen; in the data active = max response mostly above about 13%, no sharp cut-off; inactive = mostly below about 14%; also: read at 38.3 µM for the half of the compounds with a filed dose
# Shiga toxin inh = Shiga toxin inhibition; Vero cells, Shiga toxin protein synthesis inhibition reporter; inhibition, % at 38.7 µM; 290,000 compounds, 9.2% hits; in the data active = inhibition mostly above about 28%, no sharp cut-off; inactive = mostly below about 43%
# LmPK inh = blocks Leishmania mexicana pyruvate kinase activity | Q27686 | purified LmPK, Kinase-Glo ATP luminescence, 1 h | Potency, µM (doses to about 57.5 µM), most hits filed as inhibitors | 290,000 compounds, 0.37% hits | AID 1721
#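 0.1 nM LmPK, 0.5 mM PEP, 0.1 mM ADP; 50 mM imidazole pH 7.2, 7 mM MgCl2, 50 mM KCl; 1 h RT. Kinase-Glo luminescence readout, normalized to no-enzyme (full inhibition) and uninhibited wells.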
# Giardia FBPA inh-1 = Giardia lamblia aldolase inhibition. A8B2U2. purified Giardia FBPA. Potency, µM (top dose mostly 59.6 µM), usual class: inhibitors. 290,000 compounds, 0.71% hits; also: nearly all actives have a fitted effect of over 55% in size
# Target sequence (A8B2U2 whole entry, looked up): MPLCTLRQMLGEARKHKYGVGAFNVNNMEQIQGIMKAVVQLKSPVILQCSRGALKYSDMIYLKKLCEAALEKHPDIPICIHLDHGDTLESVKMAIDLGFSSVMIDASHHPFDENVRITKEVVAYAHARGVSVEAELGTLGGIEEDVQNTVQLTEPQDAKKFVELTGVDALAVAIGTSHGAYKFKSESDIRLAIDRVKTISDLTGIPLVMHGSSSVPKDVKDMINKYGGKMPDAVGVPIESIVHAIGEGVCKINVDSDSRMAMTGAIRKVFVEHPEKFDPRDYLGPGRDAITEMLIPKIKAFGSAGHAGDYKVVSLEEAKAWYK
#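 Giardia FBPA (40 nM reagent) was preincubated 10 min at RT with compound (up to 57.5 uM final), then substrate plus GAPDH/TPI/NAD/arsenate coupling system with diaphorase/resazurin was added; resorufin fluorescence (525/598 nm) was read after 20 min.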
# TbPYK inhibitor = blocks Trypanosoma brucei pyruvate kinase. AID 624173. 410,000 compounds, 0.12% hits. Potency, µM (top dose mostly 76.8 µM), most hits filed as inhibitors. Q57TT1. TbPYK enzyme, Kinase-Glo Plus ATP luminescence, 45 min; also: nearly all actives have a fitted effect of over 50% in size
#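 In this concentration-response screen, enzyme-free wells defined baseline while DMSO plates tracked drift. Each reaction combined TbPYK, substrate, compound and 130 uM ADP for 45 min at room temperature. Kinase-Glo Plus luminescence gave the signal.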
# Giardia growth = Giardia lamblia growth inhibition; shares compounds with Giardia FBPA inh-1; Giardia lamblia trophozoite growth inhibition; Potency, µM (top dose mostly 57.5 µM), usual class: inhibitors; 1,500 compounds, 5% hits; AID 2785;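 also: trophozoites exposed to compound for 48 h at 37 °C; nearly all actives have a fitted effect of over 70% in size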
# Mammal cell tox = counter-screen for Giardia aldolase inhibitors: mammalian cell toxicity | shares compounds with Giardia FBPA inh-1 | mammalian cell viability counter-screen, qHTS | Potency, µM (highest dose often 57.5 µM), actives largely listed as inhibitors | 1,500 compounds, 4% hits;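 also: Chinese hamster ovary cells used as mammalian cytotoxicity surrogate; viability measured as cellular ATP by luminescence; compound exposure lasted 48 h before reading; nearly all actives have a fitted effect of over 60% in size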
# Giardia FBPA inh-2 = confirmation of Giardia fructose-bisphosphate aldolase inhibitors. shares compounds with Giardia FBPA inh-1. purified Giardia aldolase enzyme activity, qHTS. Potency, µM (series often up to 57.5 µM), actives largely listed as inhibitors. 1,500 compounds, 5% hits; also: nearly all actives have a fitted effect of over 45% in size
# Rabbit FBPA inh = selectivity test for Giardia aldolase inhibitors: rabbit aldolase | shares compounds with Giardia FBPA inh-1 | Rabbit muscle FBPA enzyme inhibition, selectivity counter-screen | Potency, µM (doses to about 57.5 µM), most hits filed as inhibitors | 1,500 compounds, 4% hits | AID 2794; also: nearly all actives have a fitted effect of over 60% in size
# Target sequence (P00883 whole entry, looked up): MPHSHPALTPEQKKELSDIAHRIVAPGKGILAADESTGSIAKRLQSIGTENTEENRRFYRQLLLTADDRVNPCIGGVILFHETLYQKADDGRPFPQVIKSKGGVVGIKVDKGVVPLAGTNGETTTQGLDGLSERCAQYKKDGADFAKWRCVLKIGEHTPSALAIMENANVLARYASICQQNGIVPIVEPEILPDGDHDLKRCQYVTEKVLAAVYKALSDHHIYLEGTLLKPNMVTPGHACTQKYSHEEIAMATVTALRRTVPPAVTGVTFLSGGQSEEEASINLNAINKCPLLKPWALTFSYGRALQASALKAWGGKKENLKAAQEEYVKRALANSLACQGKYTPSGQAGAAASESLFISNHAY
# GAPDH counter = GAPDH inhibition flagged for Giardia aldolase hits; shares compounds with Giardia FBPA inh-1; GAPDH coupling enzyme counterscreen, biochemical, qHTS; Potency, µM (titrated, usually from 57.5 µM), usual class: inhibitors; 1,500 compounds, 6% hits; AID 2795; also: nearly all actives have a fitted effect of over 55% in size
# Numbers stand for hits; . = inactive; ? = inconclusive; / = not tested or not shown; [ ] = remark or other dose. Unless noted, calls follow the shape of the dose curve; as a rule, active = well fitted curve in the direction sought with a large enough effect; inconclusive = small, poorly fitted or top-dose-only effect, or another doubt; inactive = no such curve, though single readings can be large; an effect the other way counts as inactive or inconclusive.
SMILES,RE007 growth inh,CHX counter,Shiga toxin inh,LmPK inh,Giardia FBPA inh-1,TbPYK inhibitor,Giardia growth,Mammal cell tox,Giardia FBPA inh-2,Rabbit FBPA inh,GAPDH counter
C/C(CCc1oc2ccc(Cl)cc2c1-c1ccc(C)o1)=N\O,.,.,.,.,.,.,/,/,/,/,/
O=C(NC(=S)Nc1ccccc1[N+](=O)[O-])c1cncc(Br)c1,.,.,.,.,7.9µM,.,11µM,.,.,.,.
O=C(O)C1CCc2sc3[nH]c(=S)n(-c4ccccc4)c(=O)c3c21 (stereo unspecified),.,.,.,.,20µM,?,.[10.4 µM],.,.,.,.
COc1ccc(-c2noc(CSc3nnc(C)n3-c3ccc(C)cc3)n2)cc1,/,/,/,/,/,.,/,/,/,/,/
Cc1ccc(NC(=O)CCN2C(=O)NC(C)(C)C2=O)cc1F,.,/,/,/,/,.,/,/,/,/,/
CCOC(=O)c1nc(NCc2ccc(Cl)cc2)c2c(C)noc2n1,/,/,/,/,/,.,/,/,/,/,/
Cc1ccc(S(=O)(=O)Nc2c(O)c3ccccc3oc2=O)cc1,.,.,.,.,.,.,/,/,/,/,/
COc1cc(C2c3c(oc4ccccc4c3=O)C(=O)N2c2nnc(C(C)C)s2)cc(OC)c1OC (stereo unspecified),/,/,/,/,/,.,/,/,/,/,/
Cc1ccccc1N=Cc1cccc(O)c1O,/,.,.,.,5.6µM,.,20µM,.,11µM,32µM,32µM
CC(C)OC(=O)C(C(=O)OC(C)C)=C1SC=CS1,/,/,/,/,/,.,/,/,/,/,/
CC1=NN(c2ccccc2)C(=O)C1N=Nc1cccc(O)c1 (stereo unspecified),.,43,86,.,10µM,.,?,.,.,.,.
CC(C)(C)c1cc(C(=S)N2CCN(CCO)CC2)cc(C(C)(C)C)c1O,.,.,.,.,10µM,?,.[10.4 µM],.,.,?,?
O=C1C(=O)c2ccccc2-c2ccccc21,?,.,.,.,0.14µM,.,13µM,20µM,1.1µM,0.89µM,1.1µM
Cc1ccc(N(C)C(=O)Cn2cnc3onc(-c4ccc(F)cc4)c3c2=O)cc1C,/,/,/,/,/,.,/,/,/,/,/
O=C(NCc1ccccc1)c1cc[n+](CC(=O)c2cccs2)cc1,.,.,.,.,.,.,/,/,/,/,/
O=[N+]([O-])c1cc([N+](=O)[O-])c2nonc2c1Nc1ccc(O)cc1,.,.,.,.,.,.,/,/,/,/,/
CCN(CC)S(=O)(=O)c1ccc(C(=O)Nc2nnc(COC)o2)cc1,.,.,.,.,18µM,.,.,.,.,.,.
COc1ccc2cc3cc(C(=O)NCCN4CCc5ccccc5C4)sc3nc2c1,.,21,47,.,16µM,.,.[10.4 µM],.,.,.,.
COC(=O)c1ccc(CC(=O)c2c(C)cc(O)cc2O)o1,.,.,.,.,16µM,.,.,.,16µM,40µM,?
Oc1cccc(C=NNc2ccccn2)c1,.,/,/,/,/,.,/,/,/,/,/
CCc1nnc(N/N=C/c2ccccc2F)n1N,.,.,.,.,20µM,.,.,.,?,.,.
CN1C(=O)[C@H]2[C@@H](c3ccccc3)N[C@]3(CCCN(Cc4ccc(F)cc4)C3=O)[C@H]2C1=O,.,/,/,/,/,.,/,/,/,/,/
Clc1cccc(OCCn2ccnc2)c1,.,.,.,.,35µM,.,?,.,.,.,.
COc1cccc(OCCn2ccnc2)c1,.,.,.,.,.,.,/,/,/,/,/
O=C(CSc1nccn1Cc1ccc(Cl)cc1)NC1CCCC1,/,/,/,/,/,.,/,/,/,/,/
SMILES,RE007 growth inh,CHX counter,Shiga toxin inh,LmPK inh,Giardia FBPA inh-1,TbPYK inhibitor,Giardia growth,Mammal cell tox,Giardia FBPA inh-2,Rabbit FBPA inh,GAPDH counter
O=C1CC(N2CCOCC2)C(=O)N1c1ccc(Cl)cc1 (stereo unspecified),?,.,.,.,.,.,/,/,/,/,/
CC(C)(C)c1cc(Cl)ccc1OCCn1ccnc1,.,.,.,.,18µM,.,.,.,.,.,.
Cc1cc(C(=O)CN2C(=O)NC3(CCCC3)C2=O)c(C)n1-c1ccc2c(c1)OCO2,.,.,.,.,.,.,/,/,/,/,/
Cc1ccc(-c2cc3ncc(C(=O)c4cc([N+](=O)[O-])ccc4O)cn3n2)cc1,/,/,/,/,/,.,/,/,/,/,/
COc1cccc(NC(=S)NC(=O)c2cccnc2)c1,.,18,39,.,3.5µM,.,.,.,.,.,.
C=C1CC[C@H](O)C/C1=C/C=C1\CCC[C@]2(C)[C@H]1CC[C@H]2[C@@H](C)/C=C\[C@@H](C)C(C)C,/,/,/,/,.,/,/,/,/,/,/
COC(=O)c1c(-c2cc(OC)c(OC)c(OC)c2)c2ccnc(OCc3ncccn3)c2c(=O)n1Cc1ccnc(C)c1,/,/,/,/,.,/,/,/,/,/,/
COc1ccc(N=NC2C(=O)N(c3ccccc3)N=C2C)cc1 (stereo unspecified),.,.,.,.,28µM,.,.,.,.,.,.
COc1cccc(NC(=S)Nc2ccc(O)cc2)c1,.,32,79,.,18µM,.,.,.,.,.,.
COc1cccc(C(=O)NC(=S)Nc2nnn(C)n2)c1,.,.,.,.,1.6µM,.,.,.,.,.,.
CC(NC(=O)C(=O)Nc1c2c(nn1-c1ccc(F)cc1)CSC2)c1ccccc1 (stereo unspecified),/,/,/,/,/,.,/,/,/,/,/
CCN(CC)S(=O)(=O)c1cccc(C(=O)N/N=C/c2ccccn2)c1,.,33,.,.,18µM,.,.,.,.,.,.
CCc1nnc(N/N=C/c2ccccc2Cl)n1N,.,.,.,.,18µM,.,?,.,.,.,.
CCSc1ncc(Cl)c(C(=O)N(Cc2ccc(N(C)C)cc2)Cc2ccco2)n1,/,/,/,/,/,.,/,/,/,/,/
COC(=O)CNC(=O)CSc1ccccn1,.,.,.,.,.,.,/,/,/,/,/
O=C(O)CC(Sc1n[nH]c(=S)s1)C(=O)O (stereo unspecified),.,.,.,.,4.5µM,?,.,?,?,?,?
Cn1nnc(NC(=S)NC(=O)Cc2ccccc2)n1,.,.,.,.,1.6µM,.,.,.,.,.,.
Cc1ccc2oc(=O)c3cc(C(=O)Nc4ccc(C)c(F)c4)sc3c2c1,/,/,/,/,/,.,/,/,/,/,/
CC(C)(C)NC(=O)CSc1nnc(NC(=O)c2ccccc2Cl)s1,.,.,.,.,.,.,/,/,/,/,/
Cc1ccc(NC(=O)CSc2nc3ccccc3c3nc(CCn4c(C)nc5ccccc54)nn23)cc1F,/,/,/,/,/,.,/,/,/,/,/
